Compound activity from PubChem.
TDP1 cell CPT = growth inhibition of DT40 Tdp1-/-;hTDP1 cells with camptothecin (screen for TDP1 inhibitors); AID 686979; Potency, µM (titrated, usually from 46.2 µM), actives largely listed as inhibitors; 420,000 compounds, 12% hits; chicken DT40 Tdp1-/-;hTDP1 cells + 20 nM CPT, ATP luminescence, 48 h; also: nearly all actives have a fitted effect of over 55% in size
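Chicken DT40 Tdp1-/- cells stably complemented with human TDP1 were seeded at 400 cells/well in medium containing 20 nM camptothecin, exposed to pin-transferred compounds, and grown at 37 °C for at least 48 hr. Viability was read as ATP luminescence.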
DT40 TDP1 no CPT = qHTS for Inhibitors of human tyrosyl-DNA phosphodiesterase 1 (TDP1): qHTS in cells in absence of CPT; DT40 Tdp1-/- hTDP1 cells, no CPT, ATP luminescence, 48 h; Potency, µM (series often up to 46.2 µM), most hits filed as inhibitors; 420,000 compounds, 15% hits; AID 686978, 2013; also: nearly all actives have a fitted effect of over 55% in size
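Growth of hTDP1-complemented DT40 Tdp1-knockout cells is measured by ATP luminescence after at least 48 hr compound exposure at 37 °C, with DMSO substituting for the 20 nM CPT used in the parallel screen.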
HT1080-NT tox = kills 2HG-producing HT-1080-NT fibrosarcoma cells. HT-1080-NT fibrosarcoma viability, CellTiter-Glo ATP luminescence, 48 h. Potency, µM (titrated, usually from 46.1 µM), most hits filed as cytotoxic. 360,000 compounds, 1.6% hits;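 also: NT is the 2HG producing partner of a matched IDH1 knockdown line; nearly all actives have a fitted effect of over 55% in size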
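Fibrosarcoma NT cells, 750 per well in 5% FBS RPMI, were exposed to compound for 48 hours. Viability: CellTiter-Glo luminescence.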
ELG1 repair inh = ELG1-dependent DNA repair inhibition; HEK293T ELG1-luciferase reporter, luminescence, 16 h; DNA damage induced by 5-fluorouridine; Potency, µM (highest dose often 46.1 µM), hits mostly inhibitors; 330,000 compounds, 2.3% hits; AID 504467; also: nearly all actives have a fitted effect of over 55% in size
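Cells (2,000 per well) received 5-fluorouridine plus test compound or DMSO and were incubated 16 hr at 37 °C, 5% CO2. Luciferase activity was read by luminescence 30 min after ONE-Glo addition; signal suppression marked inhibition of damage-induced ELG1 function.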
IL1B secr inh = inhibitors of inflammasome signaling (IL-1 beta secretion). activity change, % at 57.5 µM. AID 743279. THP-1 LPS/ATP IL-1B secretion, AlphaLISA, 16 h; active compounds read low. 360,000 compounds, 4.7% hits; in the data active = activity change below about -50%; inconclusive = mostly about -30% to -49%
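THP-1 cells pretreated 1 hr with compounds (up to 57.5 uM final), then stimulated with LPS (250 ng/mL final) plus ATP (1.25 mM final); secreted IL-1B measured by AlphaLISA after 16 hr, decreased signal indicating inhibition.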
HT1080 IDH1KD tx = HT-1080 IDH1 knockdown cell toxicity (counter line); HT-1080 IDH1 knockdown viability, ATP luminescence, 48 h; Potency, µM (titrated, usually from 46.1 µM), usual class: cytotoxic; 360,000 compounds, 2% hits; AID 686971
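% activity derives from luminescence (CellTiter-Glo), normalised to DMSO and no-cell wells. HT-1080-IDH1KD cells, 750/well, had 48 h compound exposure at 37 °C.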
Of the large screens only hits and unclear results are named; the others gave an inactive call; ! = a repeat was not active. A selection: hits, their analogues and other compounds. The true share with any hit is near 19%. Unless noted, calls follow the shape of the dose curve; as a rule, active = well fitted curve in the direction sought with a large enough effect; inconclusive = small, poorly fitted or top-dose-only effect, or another doubt; inactive = no such curve, though single readings can be large; an effect the other way counts as inactive or inconclusive.

COc1ccc(-c2nnc(CSc3nc4ccccc4c(=O)n3CC3CCCO3)o2)cc1OC (stereo unspecified)	TDP1 cell CPT inconclusive, DT40 TDP1 no CPT 23.1µM
O=C(NC1CC1)c1cc2c(s1)-c1ccccc1OC2	TDP1 cell CPT inconclusive
O=C(Nc1ccccc1)N1CCCC2(CCN(S(=O)(=O)c3ccccc3)CC2)C1	none (no result: HT1080-NT tox, ELG1 repair inh, IL1B secr inh, HT1080 IDH1KD tx)
Cc1ccc2cc3cc(C(=O)NCCCN4CCCC4=O)oc3nc2c1	IL1B secr inh inconclusive
CC(=O)N(Cc1ccc(F)cc1)C1=C(NCCc2ccccc2)C(=O)c2ccccc2C1=O	TDP1 cell CPT 1.84µM, DT40 TDP1 no CPT 1.84µM, HT1080-NT tox 5.8µM, ELG1 repair inh inconclusive, IL1B secr inh -79.3, HT1080 IDH1KD tx 5.17µM
CC12CCC(C(=O)Nc3cccc(Cl)c3)(C(Br)C1=O)C2(C)C (stereo unspecified)	TDP1 cell CPT inconclusive, DT40 TDP1 no CPT 18.4µM
Cc1ccc(S(=O)(=O)CS(=O)(=O)c2ccc(C)cc2)cc1	HT1080 IDH1KD tx inconclusive (no result: ELG1 repair inh)
COc1cc2c(cc1OC)C(C)N(Cc1ccc3c(c1)OCO3)CC2 (stereo unspecified)	TDP1 cell CPT inconclusive, DT40 TDP1 no CPT 18µM
CCCCN(CC)c1ncnc2c1sc1nc(N3CCOCC3)c3c(c12)CCCC3	none (no result: HT1080-NT tox, ELG1 repair inh, IL1B secr inh, HT1080 IDH1KD tx)
CCN1CCN(S(=O)(=O)c2ccc(Cl)c(C(=O)NCc3nc4ccccc4[nH]3)c2)CC1	TDP1 cell CPT inconclusive, DT40 TDP1 no CPT inconclusive
Cc1ccc(-n2nc(C(=O)NC(C)C)c(=O)n(C)c2=O)cc1	none (no result: HT1080-NT tox, ELG1 repair inh, IL1B secr inh, HT1080 IDH1KD tx)
CC(C)CCNC(=O)Nc1cc(C(=O)NCc2cccc(F)c2)ccc1N1CCCC1	DT40 TDP1 no CPT inconclusive (no result: HT1080-NT tox, ELG1 repair inh, IL1B secr inh, HT1080 IDH1KD tx)
COCCNC(=S)N/N=C(\C)c1ccc(Cl)c(Cl)c1Cl	TDP1 cell CPT 4.1µM, DT40 TDP1 no CPT 4.6µM
CCOc1ccc(N2C(=O)CC(Sc3nc(C)cc(C)c3C#N)C2=O)cc1 (stereo unspecified)	TDP1 cell CPT inconclusive, DT40 TDP1 no CPT inconclusive
CCOc1cc(CN2CCN(C(=O)c3cccc4ccccc34)CC2)ccc1OC	TDP1 cell CPT inconclusive, ELG1 repair inh 15µM
CCN(CC)C(=O)C1CCCN(Cc2ccc3ccccc3c2)C1 (stereo unspecified)	none
CCOc1ccc(NC(=O)N2CCC(c3nc4ccccc4o3)CC2)cc1	TDP1 cell CPT inconclusive, DT40 TDP1 no CPT inconclusive
COc1ccccc1C(=O)Nc1ccc2c(c1)CN(C(=O)CSC)CC2	TDP1 cell CPT inconclusive, DT40 TDP1 no CPT inconclusive, HT1080-NT tox 13µM, HT1080 IDH1KD tx 10µM
CC(=O)OCC(=O)[C@@]12OC3(CCCC3)O[C@@H]1C[C@H]1[C@@H]3CCC4=CC(=O)C=C[C@]4(C)[C@@]3(F)[C@@H](O)C[C@@]12C	TDP1 cell CPT 2.3µM!, DT40 TDP1 no CPT 4.6µM, HT1080-NT tox inconclusive
COc1ccc(C(O)c2cnc(C)n2Cc2ccccc2)cc1 (stereo unspecified)	TDP1 cell CPT inconclusive, DT40 TDP1 no CPT 18µM (no result: ELG1 repair inh)
Cc1cccc(NC(=O)CCCCCN2C(=O)[C@@H]3Cc4ccccc4CN3C2=O)c1	DT40 TDP1 no CPT inconclusive, ELG1 repair inh inconclusive
O=C(c1cc2ccccc2oc1=O)N(Cc1cccs1)Cc1cccs1	TDP1 cell CPT inconclusive, DT40 TDP1 no CPT 23µM
CCCCCCCCCCCCCCCCCCNc1ccn(C2OC(COP(=O)(O)OCC3OC(n4cc(F)c(=O)[nH]c4=O)CC3O)C(O)C2O)c(=O)n1 (stereo unspecified)	TDP1 cell CPT 0.13µM, DT40 TDP1 no CPT 0.041µM, HT1080-NT tox inconclusive, IL1B secr inh -68, HT1080 IDH1KD tx 10µM (no result: ELG1 repair inh)
